HT1080-NT tox = qHTS for induction of synthetic lethality in tumor cells producing 2HG: qHTS for the HT-1080-NT fibrosarcoma cell line | HT-1080-NT fibrosarcoma viability, CellTiter-Glo ATP luminescence, 48 h | Potency, µM (top dose mostly 46.1 µM), most hits filed as cytotoxic | 360,000 compounds, 1.6% hits | AID 686970, 2013;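 further: NT is the 2HG producing partner of a matched IDH1 knockdown line; nearly all actives have a fitted effect of over 55% in size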
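Fibrosarcoma NT cells, 750 per well in 5% FBS RPMI, were exposed to compound for 48 hours. Viability: CellTiter-Glo luminescence.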
DT40 TDP1 no CPT = qHTS for Inhibitors of human tyrosyl-DNA phosphodiesterase 1 (TDP1): qHTS in cells in absence of CPT | Potency, µM (series often up to 46.2 µM), hits mostly inhibitors | AID 686978, 2013 | DT40 Tdp1-/- hTDP1 cells, no CPT, ATP luminescence, 48 h | 420,000 compounds, 15% hits; further: nearly all actives have a fitted effect of over 55% in size
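DT40 Tdp1-/-;hTDP1 cells, no CPT (DMSO vehicle only), 400 cells/well; compounds pin-transferred; ≥48 hr, 37 °C; CellTiter-Glo 30 min RT dark, luminescence read.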
IL1B secr inh = qHTS for Inhibitors of Inflammasome Signaling: IL-1-beta AlphaLISA Primary Screen | THP-1 LPS/ATP IL-1B secretion, AlphaLISA, 16 h; active compounds read low | activity change, % at 57.5 µM | 360,000 compounds, 4.7% hits; in the data active means activity change below about -50%; inconclusive means mostly about -30% to -49%
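THP-1 cells pretreated 1 hr with compounds (up to 57.5 uM final), then stimulated with LPS (250 ng/mL final) plus ATP (1.25 mM final); secreted IL-1B measured by AlphaLISA after 16 hr, decreased signal indicating inhibition.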
uPA surface inh = qHTS for Inhibitors of Cell Surface uPA Generation; 330,000 compounds, 0.31% hits; AID 540303, 2011; cell surface uPA generation assay, qHTS; Potency, µM (highest dose often 38.3 µM), most hits filed as inhibitors; active means well fitted inhibition curve with a large enough effect; inconclusive means small, poorly fitted or top-dose-only effect; inactive means no such curve, though single readings can be large or run the other way; tested in mouse RAW 264.7 cells; further: nearly all actives have a fitted effect of over 55% in size
TDP1 cell CPT = qHTS for Inhibitors of human tyrosyl-DNA phosphodiesterase 1 (TDP1): qHTS in cells in presence of CPT | chicken DT40 Tdp1-/-;hTDP1 cells + 20 nM CPT, ATP luminescence, 48 h | Potency, µM (top dose mostly 46.2 µM), usual class: inhibitors | 420,000 compounds, 12% hits | AID 686979, 2013; further: nearly all actives have a fitted effect of over 55% in size
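Chicken DT40 Tdp1-/- cells complemented with human TDP1, 400 cells/well, exposed to compounds plus 20 nM camptothecin for at least 48 h at 37 C; viability read as ATP content by CellTiter-Glo luminescence.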
HT1080 IDH1KD tx = qHTS for induction of synthetic lethality in tumor cells producing 2HG: qHTS for the HT-1080-IDH1KD cell line; HT-1080 IDH1 knockdown viability, ATP luminescence, 48 h; Potency, µM (doses to about 46.1 µM), usual class: cytotoxic; 360,000 compounds, 2% hits; AID 686971, 2013
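Luminescent ATP read-out (CellTiter-Glo, 10 min at room temperature) after 48 h compound exposure at 37 °C gave viability of IDH1-knockdown HT-1080 cells. Activity was normalised to DMSO and cell-free wells, then fitted as concentration-response curves.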
Numbers stand for hits; n = inactive; u = inconclusive; x = not tested or not shown; ! = not confirmed by another sample; [ ] = dose if it differs, or a comment. Most compounds without a hit are left out; they make up all but 19% or so of the library. Unless noted, the call rests on the fitted dose curve; in most records, active means well fitted curve in the direction sought with a large enough effect; inconclusive means small, poorly fitted or top-dose-only effect, or another doubt; inactive means no such curve, though single readings can be large; an effect the other way counts as inactive or inconclusive.

SMILES | HT1080-NT tox | DT40 TDP1 no CPT | IL1B secr inh | uPA surface inh | TDP1 cell CPT | HT1080 IDH1KD tx
O=[N+]([O-])c1ccc(CC(Cl)c2ccccn2)cc1 (configuration not stated) | n | n | -50.1 | n | n | n
CC(C)(C)c1cc(NC(=O)C2(C)CCN2C(=O)C2(c3ccccc3)CC2)no1 (configuration not stated) | n | 20.6µM | n | x | u | n
CCCCOc1ccc(C(=O)NCC(=O)N2CC(C)CC(C)C2)cc1 (configuration not stated) | n | u | n | n | u | n
COc1cc(C(=O)NCCc2sc(-c3cccc(F)c3)nc2C)cc(OC)c1OC | x | 12µM | x | x | 9.2µM | x
O=C(Nc1nnc(-c2ccc(Cl)cc2)o1)c1cccc(N2C(=O)CCC2=O)c1 | n | n | n | n | n | n
CCc1cccc(NC(=O)CN2C(=O)COc3ccc(S(=O)(=O)Nc4ccccc4)cc32)c1 | x | 23.1µM | x | x | u | x
CC(C)N(Cc1ccccc1)C(=O)CN1C(=O)COc2ccc(S(=O)(=O)NC3CCCC3)cc21 | n | 23µM! | u | n | 26µM | n
Cc1nn(-c2ccccc2)c(C)c1/C=C1\C(=O)N(C)C(=S)N1C | n | 16.4µM | n | n | u | n
COc1ccc(Cl)cc1NC(=O)NCC1CCN(Cc2cc(C)ccc2C)CC1 | u | u | -56 | u | u | u
Cc1cccc(N2CCN(C3=NC(=O)C(Cc4ccccc4)S3)CC2)c1 (configuration not stated) | n | 14.6µM | n | n | u | n
Cc1cc(C)c(-n2c(SCCS(=O)(=O)c3ccc(F)cc3)n[nH]c2=O)c(C)c1 | u | 23µM | -97 | n | 26µM | 18µM
COc1ccccc1CNc1nc(NCc2ccc(C(C)C)cc2)c2sccc2n1 | 21µM | 2.9µM | -83 | x | 9.2µM | 18µM
CCOc1ccc(CN2C(=O)c3ccccc3Sc3ccc(C(=O)NCCc4ccccc4)cc32)cc1 | x | u | x | x | n | x
CCC(Cc1ccccc1)NC(=O)Cn1ncc2c3ccccc3n(Cc3ccccc3)c2c1=O (configuration not stated) | x | 16µM | x | x | 16µM | x
OC(c1ccc(F)cc1)c1nc(-c2cc3ccccc3o2)cs1 (configuration not stated) | u | u | n | x | u | u
Oc1c(Br)cc(Br)cc1/C=N/Nc1ccc(Cl)nn1 | n | 2.9µM | n | n | u | n
COCCCN1C(=O)C(CC(=O)NCCN2CCOCC2)CC(C(=O)N(C(C)C)C(C)C)=C1C (configuration not stated) | n | u | n | x | n | n
CNC(=O)C1CCN(S(=O)(=O)c2c(C)noc2/C=C/c2ccccc2F)CC1 | n | n | n | n | n | n
COc1ccc(-c2csc(N(C)C(=O)c3cccs3)n2)cc1 | n | n | -59.6 | n | n | n
Clc1ccc(/C=N/Nc2ncnc3ccccc23)cc1Cl | n | 20.6µM | n | n | 20.6µM | n
CC(C)(C)C(=O)Nc1cc(S(=O)(=O)N2CCCCC2)ccc1N1CCCCC1 | u | 23µM | n | n | 16µM | u
CC(C)(C)c1cc(NCc2ccccn2)n2ncc(-c3ccc(Cl)cc3)c2n1 | n | 16µM | n | n | u | n
CCCc1cc(=O)[nH]c(SCC(=O)c2cc(C)n(CC(F)(F)F)c2C)n1 | n | n | n | n | n | n

Screening data as filed in PubChem.
